Bioassay records as filed in PubChem BioAssay.
GALR2 antag = antagonists of human galanin receptor 2 (GALR2) | O43603 | GALR2-expressing cells, antagonist mode | inhibition, % at 4 µM | hit rate 0.39% among 140,000 | AID 828; in the data active means inhibition above about 27%;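 further: cells stimulated with galanin 1-16 at roughly its EC80; 0% = agonist challenge control and 100% = basal control without agonist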
S1P2 antag = blocks the human S1P2 receptor; O95136; hit rate 0.21% among 97,000; inhibition, % at 5 µM; cell-based S1P2 antagonist assay, inhibition at 5 uM; in the data active means inhibition above about 45%;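 further: CRE beta-lactamase reporter cells expressing human S1P2 stimulated with S1P; 0% = agonist at EC80 alone and 100% = agonist plus reference antagonist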
PTPN22 inh 2 = inhibitors of human LYP (PTPN22) phosphatase; Q9Y2R2; recombinant LYP catalytic domain, DiFMUP fluorescence; inhibition, % at 2 µM; hit rate 0.21% among 96,000; AID 640;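 active means inhibition at 2 µM at or above a set limit, the screen mean plus 3 SD, cut at about 24% in these data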;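 further: 0% = DMSO with enzyme and 100% = enzyme fully blocked by orthovanadate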
Target sequence (Q9Y2R2 whole entry, looked up, the tested form may be a part): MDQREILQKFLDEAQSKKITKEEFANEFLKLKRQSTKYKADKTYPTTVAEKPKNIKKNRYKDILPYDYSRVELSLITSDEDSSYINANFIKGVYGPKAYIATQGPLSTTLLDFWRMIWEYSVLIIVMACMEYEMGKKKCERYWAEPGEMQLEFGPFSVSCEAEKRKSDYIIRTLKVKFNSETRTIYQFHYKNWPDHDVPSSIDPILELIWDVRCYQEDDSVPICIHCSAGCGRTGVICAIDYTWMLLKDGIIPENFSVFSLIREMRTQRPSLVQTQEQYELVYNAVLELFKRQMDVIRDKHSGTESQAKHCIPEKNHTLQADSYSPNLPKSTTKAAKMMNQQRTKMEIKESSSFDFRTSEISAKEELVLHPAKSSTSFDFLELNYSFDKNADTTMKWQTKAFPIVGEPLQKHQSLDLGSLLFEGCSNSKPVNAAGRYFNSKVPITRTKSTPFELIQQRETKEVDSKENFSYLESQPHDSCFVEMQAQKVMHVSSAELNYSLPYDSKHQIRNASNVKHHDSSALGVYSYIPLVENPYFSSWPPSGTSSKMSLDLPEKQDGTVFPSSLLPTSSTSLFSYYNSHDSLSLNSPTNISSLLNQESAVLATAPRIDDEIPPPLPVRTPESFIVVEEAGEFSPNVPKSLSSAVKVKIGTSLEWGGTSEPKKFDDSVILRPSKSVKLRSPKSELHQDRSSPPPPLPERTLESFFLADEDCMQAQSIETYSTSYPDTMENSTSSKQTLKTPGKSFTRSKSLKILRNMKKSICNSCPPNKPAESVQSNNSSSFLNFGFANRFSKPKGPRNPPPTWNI
S1P2 agonist = activates the human S1P2 receptor | O95136 | hit rate 0.46% among 97,000 | S1P2-expressing cell line, agonist reporter read-out | AID 729 | activation, % at 4.5 µM; in the data active means activation above about 16%;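 further: 0% = vehicle low control and 100% = maximal reference agonist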
PTPN22 act = activators of human LYP (PTPN22) phosphatase; Q9Y2R2; recombinant LYP, DiFMUP fluorescence; 0 = plate median, 100 = signal doubled; activation, % at 2 µM; hit rate 0.11% among 96,000;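 active means activation at 2 µM above a set limit, the mean plus 5 SD, cut at about 37% in these data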
GALR2 agonist = activates the human galanin receptor 2; O43603; GALR2-expressing cells, agonist activation read-out; activation, % (test concentration not listed); hit rate 0.48% among 140,000; AID 803; in the data active means activation above about 5%, passing the limit was not always enough;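 further: 0% = vehicle buffer wells and 100% = reference agonist at full effect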
* = called active by the depositor; nt = not tested or not shown. Sampled rows, rich in hits. Any-hit rate of the full collection: about 1.4%.

SMILES	GALR2 antag	S1P2 antag	PTPN22 inh 2	S1P2 agonist	PTPN22 act	GALR2 agonist
CN(c1ccc(C(=O)N2CCOCC2)cc1[N+](=O)[O-])C1CCCCC1	-8	4	2	-3	2	-2
CCCC(=O)Nc1ccc2c(c1)nc(CCNC(=O)c1ccccc1)n2C	3	-18	27*	-6	-26	-1
O=C(CSc1nnc(-c2ccc(Cl)s2)o1)N1CCCc2ccccc21	-14	8	24*	-5	-24	-2
O=C(COC(=O)/C=C/C(=O)OCC(=O)NC12CC3CC(CC(C3)C1)C2)NC12CC3CC(CC(C3)C1)C2	-10	nt	nt	nt	nt	0
COc1cccc(-n2c(SCC(=O)Nc3sc4c(c3C(N)=O)CCC4)nc3ccccc3c2=O)c1	3	-32	4	19*	-2	-2
Cc1nc2sc3c(NCc4ccco4)ncnc3c2c2c1COC(C)(C)C2	-14	-34	-8	26*	3	-2
CCCCn1nnnc1SCC(=O)NNC(=O)C1CCCCC1	8	-2	-2	-10	-2	-2
Cc1cc2nc(C3CCCN(C(=S)Nc4ccccc4C)C3)[nH]c2cc1C (configuration not stated)	-2	6	-4	-1	7	0
CCN(CC)c1ccc(-c2nn3c(-c4n[nH]c5c4CCC5)nnc3s2)cc1	4	3	20	-1	-22	6.3*
CCOC(=O)c1c(NC(=O)CSc2n[nH]c(-c3ccco3)n2)sc(C)c1C	-6	-12	1	23*	-1	-2
COc1ccccc1NC(=O)CN1CCC(n2c(C)nc3cc(F)ccc32)CC1	-16	-30	-4	19*	2	4
Cc1cccc(C(=O)N[C@H](C(=O)OCC(=O)NC(=O)c2cccn2C)C(C)C)c1	4	nt	nt	nt	nt	-1
Cc1cccc(NC(=O)Nc2ccc(C#N)cc2)n1	38*	nt	nt	nt	nt	-3
O=C(O)CCCC(=O)N1CCN(c2nc(-c3ccccc3)c3ccccc3n2)CC1	13	-6	-4	38*	3	-1
Cc1cccn2c(=O)c3cc(C#N)c(=N)n(CC4CCCO4)c3nc12 (configuration not stated)	-4	-5	-8	0	9	0
Cc1nn(C)c(C)c1CN(C)S(=O)(=O)c1ccc2ccccc2c1	17	50*	3	-2	-4	-2
Cc1cc([N+](=O)[O-])nn1CC(=O)NNC(=S)Nc1ccc([N+](=O)[O-])cc1	-3	8	35*	-5	-33	-2
CCOC(=S)SCC(=O)Nc1nc(-c2ccccc2)cs1	3	nt	nt	nt	nt	-1
Cc1ccc(Nc2nc(-c3c(C)nc4ncccn34)cs2)cc1	19	11	-5	-9	8	-2
O=C(CN1CCCCC1)Nc1cccc(Cl)c1Cl	-7	-24	3	-1	-6	2
CSc1nnc(-c2cc3c(s2)-c2ccccc2CC3)o1	-4	17	-1	-3	5	0
COCCn1c(SCC(=O)Nc2nc3ccccc3s2)nnc1-c1ccoc1C	6	-19	-7	16*	3	-2
CCCn1c(-c2cc(OC)c(OC)c(OC)c2)nc2nc3ccccc3nc21	-10	5	14	17*	-11	-1
CCOC(=O)N1CCC(NC(=O)C2CCCN(Cc3nc(-c4cccc(Cl)c4)oc3C)C2)CC1 (configuration not stated)	25	61*	-6	-2	2	-1
O=c1c(-c2nc3ccccc3s2)cccn1Cc1ccc(Cl)cc1	-4	-87	0	96*	3	68*
SMILES	GALR2 antag	S1P2 antag	PTPN22 inh 2	S1P2 agonist	PTPN22 act	GALR2 agonist
CCC12CN(C(=O)c3ccc(C)cc3)CC(CC)(CN(C(=O)c3ccc(C)cc3)C1)C2=O	9	nt	nt	nt	nt	-1
Cc1cccc(CNC(=O)c2ccccc2N)c1	12	2	1	-5	-2	-2
Brc1ccc2[nH]c3nc(SCCN4CCOCC4)nnc3c2c1	5	-23	-5	16*	2	0
Cc1cc(C)c2sc(NNC(=O)c3ccc(S(=O)(=O)N4CCc5ccccc5C4)cc3)nc2c1	-1	nt	nt	nt	nt	7.7*
COc1ccc(Cl)cc1N(C(=O)Nc1cccc(Cl)c1)C1=NCC(C)S1 (configuration not stated)	6	nt	nt	nt	nt	-1
COc1ccccc1OCCOc1ccc(/C=C2/C(=N)N3OC(C)=CC3=NC2=O)cc1OC	0	-7	15	-4	-11	-2
Cc1ccc(NC(=O)CSc2ccc3nnc(CCNC(=O)c4ccccc4)n3n2)c(C)c1	2	nt	nt	nt	nt	0
COc1ccc(OC)c(NC(=O)CSc2nc3c(c(=O)n(C)c(=O)n3C)n2C)c1	7	-42	-19	17*	18	0
CC(C)=C1C2CCC1C1C(=O)N(NC(=O)COc3ccc(C(C)(C)C)cc3)C(=O)C21 (configuration not stated)	1	2	12	-1	-12	0
CCC(C(=O)NC(C)(C)C)N(C(=O)Cn1nnc(-c2ccccc2F)n1)c1cccc2c1CCCC2 (configuration not stated)	4	11	3	-6	-7	-4
Cc1ccccc1NC(=O)CN(c1ccc(F)cc1)S(C)(=O)=O	-8	0	-9	-2	8	-1
O=C(Nc1nc(-c2ccccc2)cs1)c1cccs1	10	10	-6	-9	3	-3
NS(=O)(=O)c1ccc(CCNC(=S)Nc2ccccc2)cc1	8	nt	nt	nt	nt	-2
Cc1ccc(-c2noc(CCC(=O)N3CCCc4ccccc43)n2)cc1	-8	-6	-2	43*	2	-2
O=C(/C(C=Nc1ccc(F)cc1)=C(/O)c1ccco1)C(F)(F)F	4	nt	nt	nt	nt	-2
CN1C(=O)/C(=C/c2ccc(-c3ccccc3[N+](=O)[O-])o2)SC1=Nc1ccc(Cl)c(C(=O)O)c1	-6	nt	nt	nt	nt	0
COC(=O)C1=CN(C(C)C)C=C(C(=O)OC)C1c1cccc(OC)c1	3	-17	7	12	-8	21*
CN1CCc2c(sc3c2C(=O)NC(c2ccco2)N3)C1 (configuration not stated)	-11	2	7	1	-4	2
CC1N=C2c3ccccc3N=C(SCc3cc(=O)n4cc(Cl)ccc4n3)N2C1=O (configuration not stated)	2	-51	-6	25*	8	1
O=C1CC(=C2c3ccccc3-c3ccccc32)C(=O)N1CCN1CCN(c2cccc(Cl)c2)CC1	6	0	25*	-1	-24	-2
COc1cc2c(cc1OC)-c1cc(NC3CCCCCCC3)nc(=O)n1CC2	-15	-6	11	50*	-13	1
CC1CCCN(CC(O)CN)C1 (configuration not stated)	-1	5	2	-9	0	-4
COc1ccc(/C=N/n2cnnc2SCCO)cc1OC	-21	-29	-3	19*	1	0
O=C1Nc2ccc(Cl)cc2/C1=C/C1CC=CCC1 (configuration not stated)	2	nt	nt	nt	nt	5.0*
